Assay results reported in ChEMBL document CHEMBL4513216, “Probing the Open Global Health Chemical Diversity Library for Multistage-Active Starting Points for Next-Generation Antimalarials” (ACS Infect Dis, 2020).
Among all 68,000 compounds or so, about 2,700 (4%) showed an effect of 50% or more. This excerpt belongs to a sample that is enriched for strong results.

test system: Plasmodium berghei; assay: Screen against P. berghei liver stage (PbLuc), transformed with Luciferase, at 2uM; assay type: functional, HepG2; details: tested at 2 uM

| SMILES | INHIBITION |
| --- | --- |
| Cc1cc(C)n(C2CCCN(C(=O)CCNS(C)(=O)=O)C2)n1 (configuration not stated) | 15.31% |
| COCc1cc(NCCc2ccc(S(N)(=O)=O)cc2)n2nccc2n1 | 32.88% |
| CCOc1ccccc1OC1CCN(C(=O)c2cnsn2)CC1 | 14.06% |
| CNc1cncc(C2CCCN2c2cc(C)ncn2)n1 (configuration not stated) | 5.15% |
| Cn1nc(C2CCCN2)c2c(C(=O)NC3CC3)cc(C3CC3)nc21 (configuration not stated) | 11.43% |
| CC1CCCCN1C(=O)c1ccn(COc2ccc(F)cc2)n1 (configuration not stated) | -12.84% |
| COCCN1CCC(c2cncc(-c3cccc(Cl)c3)n2)CC1 | 32.39% |
| CC(Cc1cccs1)NC(=O)CCn1cccn1 (configuration not stated) | 0.66% |
| NC(=O)N1CCCC1COC(=O)c1ccc(F)cc1Br (configuration not stated) | 6.47% |
| O=C(c1cnc(-c2cccs2)s1)N1CCCC(n2cccn2)C1 (configuration not stated) | 42.18% |
| CCOCCN1CCN(CC(=O)N2CCCC2)CC1CC (configuration not stated) | -9.17% |
| Cc1cc(N2CCN(C3CCSCC3)CC2)n2nc(C)c(C)c2n1 | 39.51% |
| CN(C)CCn1c2c(ccc1=O)CCN(C(=O)c1cccs1)CC2 | 53.27% |
| CCCC1COCCN1Cc1ccc(NC(C)=O)cc1 (configuration not stated) | 48.17% |
| Cc1cc(CNCc2c(C)nn(C)c2N2CCOCC2)no1 | 65.77% |
| Cc1n[nH]c(C)c1CC(=O)NCCc1ccccc1 | 25.21% |
| O=C(NC1CC1)c1nc(Cn2c(C(F)F)nc3ccccc32)no1 | 29.87% |
| c1csc(CN2C[C@@H]3OCCN(CC4CCCO4)[C@@H]3C2)c1 (some centres not stated) | 20.13% |
| CCOc1ncccc1C(=O)N1CCC(Nc2ccc(C)nn2)CC1 | -23.94% |
| CNc1cc(C)nc(N2Cc3cnn(Cc4ccc(F)cc4)c3C2)n1 | 52.03% |
| Cc1nn(C)c(N(C)C)c1CNCc1cccc(Cn2cccn2)c1 | 50.32% |
| CC(C)Oc1cc(N2CCC(C(N)=O)CC2)nc(N)n1 | 54.41% |

| SMILES | INHIBITION |
| --- | --- |
| CCc1nnc(SC2CCCN(c3cnn(C)c3)C2=O)n1C (configuration not stated) | 11.87% |
| c1cnn([C@@H]2CN(Cc3nccs3)[C@@H]3CCCO[C@@H]32)c1 | 13.61% |
| O=C(c1cc(C2CCCN(Cc3ccccn3)C2)no1)N1CCCC1 (configuration not stated) | 39.48% |
| CCc1nnc(CN(C)C2CCCN(Cc3noc(C4CC4)n3)C2)o1 (configuration not stated) | -7.13% |
| CCOC(=O)C1CCN(C(=O)Cn2ccc3cc(Br)ccc32)CC1 | 21.14% |
| OC(CNCc1ccccc1C(F)(F)F)c1ccccc1 (configuration not stated) | -2.86% |
| CCN1CCC2(CCN(c3ncccn3)CC2)C1=O | 32.05% |
| Cc1cc(C)cc(OCC(=O)NC2CCN(S(C)(=O)=O)CC2)c1 | -50.23% |
| CSc1ccc(-c2nc(CN3CCC(NC(C)=O)CC3)c(C)o2)cc1 | -11.37% |
| CC(=O)N1CCC2(CCCN(S(=O)(=O)c3ccc(F)cc3)C2)C1 (configuration not stated) | -8.04% |
| CCN(CCc1nccs1)C(=O)c1ccco1 | 44.23% |
| O=C(Nc1cc(F)ccc1OCC1CCCO1)NC1CC1 (configuration not stated) | 56.62% |
| O=C(c1cccnc1)N1CCC2(CC1)CN(c1ccccn1)CCO2 | -1.81% |
| O=C([C@H]1CN(Cc2ccccc2F)C[C@H]2OCC[C@@H]12)N1CCCO1 | 13.61% |
| Cc1cccc(C(=O)N2CC(Cc3nccc4ccn(C)c34)C2)n1 | -25.33% |
| O=C1CC(c2ccccc2)c2sc(C(=O)O)c(-c3ccccc3)c2N1 (configuration not stated) | 4.74% |
| CCOc1cc(C)nc(N2CCN(C(=O)c3cn[nH]c3CC)CC2)n1 | 38.76% |
| COc1cc(C(C)NCc2c[nH]nc2C)ccc1OCCO (configuration not stated) | 32.26% |
| Cc1oc(NC(=O)C(C)N2CCN(C(C)(C)CO)CC2)c(C#N)c1C (configuration not stated) | 10.1% |
| Cn1cnc(S(=O)(=O)NCC2(O)CCc3ccccc3C2)c1 (configuration not stated) | 53.33% |
| COCCCNS(=O)(=O)c1cc(C)sc1C | -11.76% |
| c1ccc(-n2cc(CN3CCCC3Cn3cncn3)nn2)cc1 (configuration not stated) | 15.47% |

| SMILES | INHIBITION |
| --- | --- |
| Cc1ncsc1CCN(C)C(=O)CN1CC2(CCCC2)CC1=O | 52.3% |
| CN(C)C(=O)COc1ccccc1CN1CCCC2(C1)CN(C)C(=O)O2 (configuration not stated) | -38.26% |
| CCc1ccc(C2CC(=O)Nc3c2c(=O)[nH]n3C(C)C)cc1 (configuration not stated) | -9.13% |
| c1ccc2c(c1)N(CC1CCOC1)CC21CCN(c2cnccn2)CC1 (configuration not stated) | -39.01% |
| Cc1nccnc1N1C[C@H]2CN(C3CCOCC3)C[C@@]2(C(=O)O)C1 | 8.93% |
| O=C(c1ccsc1)N1CCC(Nc2cccnn2)CC1 | 2.8% |
| Cn1cnc2c1CCN(Cc1ccc(C(=O)N3CCCC3)cc1)C2 | 51.21% |
| Cc1ccc(C(=O)N2C[C@H](NS(C)(=O)=O)[C@@H](C(C)C)C2)cc1F | -43.88% |
| O=C(Cc1ccsc1)N1C[C@@H]2OCCN(c3cnccn3)[C@@H]2C1 | 21.42% |
| Cc1nn(C)c(Cl)c1CNCc1ccc(OCC(N)=O)cc1 | -5.1% |
| Cn1c(CC(=O)O)c(Sc2ccccc2)c2ccccc21 | 52.89% |
| O=C1COC2(CCN(CC3CC3)CC2)CN1c1cncnc1 | -59.44% |
| CC(NC(=O)NCCCNS(C)(=O)=O)c1ccncc1 (configuration not stated) | 9.9% |
| CCCN(CC)C(=O)c1cc(Cn2c(C)nc3ccccc32)[nH]n1 | 38.75% |
| Fc1cnc(N2C[C@H]3CCC[C@@]3(COc3ccccn3)C2)nc1 | -27.16% |
| CCn1nc(C)cc1S(=O)(=O)N1CCC2(CC(=O)NC2=O)C1 (configuration not stated) | 5.28% |
| COc1ccnc(N2CCN(C(=O)Cc3csc(C)n3)CC2)n1 | 51.35% |
| Cc1nn(C)c(Cl)c1C1CCCN1C(=O)c1cnccn1 (configuration not stated) | 3.86% |
| CNC(=O)c1cc2c(nc1N(C)C)CCN(c1ncccn1)CC2 | -31.3% |
| C[C@@H]1CN(Cc2nc(C(N)=O)no2)CC[C@@]1(O)C1CC1 | 59.1% |
| C[C@H](O)CNc1cc(-c2ccccc2)ncn1 | 59.56% |
| CN(Cc1cscn1)C1CCN(C(=O)OC(C)(C)C)CC1 | -33.82% |

| SMILES | INHIBITION |
| --- | --- |
| Cc1ccc2c(c1)C(NCc1ncnn1C)CC2 (configuration not stated) | 38.67% |
| Cc1noc(CC2CCN(C(=O)C(c3ccccc3C)N(C)C)CC2)n1 (configuration not stated) | 37% |
| Cc1cnn(CC2CCCN2C(=O)c2cccc(-n3ccc(C)n3)c2)c1 (configuration not stated) | 23.42% |
| Nc1nc(C2CCN(C(=O)c3cncs3)CC2)cs1 | 0.14% |
| CNS(=O)(=O)CCNC(=O)c1coc(COc2ccc(F)cc2)n1 | -38.4% |
| COc1c(CNC2CCN(c3ncccn3)CC2)c(C(C)C)nn1C | -79.53% |
| CCSC1(CNc2ncc(Br)cn2)CCOCC1 | 13.53% |
| Cn1c(C(=O)N2CC[C@@]3(O)CCCC[C@H]3C2)cc2ccccc21 | 5.04% |
| CSCCNC(=O)C1CCC(=O)N(C2CCCC2)C1 (configuration not stated) | 21.24% |
| CS(=O)(=O)CCCN(CCc1cccc(F)c1)C1CC1 | 7.36% |
| NC(=O)CCSc1ccccc1NCc1ccc(Cl)s1 | 22.75% |
| Cc1ccc(C(=O)N2CCN(Cc3ccsc3)CC2)n1C | 43.52% |
| O=C(c1cc(CC2(NC3CCCCC3)COC2)no1)N1CCCCC1 | 10.08% |
| COc1ccc(CN2C[C@@H]3COC[C@@H](N4CCN(C)CC4)[C@@H]3C2)cc1 | -54.53% |
| CC(C)c1ncncc1C(=O)N1CCCN(Cc2ccccc2)CC1 | 56.02% |
| CSCC(CCO)NC(=O)c1cccc(C)c1Cl (configuration not stated) | -5.44% |
| CC(Cc1ccccc1F)NC(=O)CCC1=NC(=C2N=CN=N2)NO1 (configuration not stated) | 24.12% |
| O=C1CN(C(=O)c2cc3ccc(Br)cc3[nH]2)CCN1 | 57% |
| Cc1cc(C(=O)O)c2c(Br)cccc2n1 | -34.12% |
| Cn1cnc(S(=O)(=O)NCCN2CCCCCC2=O)c1Cl | 3.86% |
| Cc1nonc1C(=O)N1CCc2c(ncn2CCc2ccccc2)C1 | 17.2% |
| CC(NCc1ccnc(OC2CCC2)c1)c1cnn(C)c1 (configuration not stated) | 18.98% |

| SMILES | INHIBITION |
| --- | --- |
| COc1ccc(CN2CCc3ncnc(OC(C)C)c3CC2)cc1 | 10.69% |
| O=C(NCCCn1cccn1)N1CCCC1c1cccs1 (configuration not stated) | -13.45% |
| O=S(=O)(Cc1ccccc1)c1nnc(N2CCCC2)s1 | 44.37% |
| O=C(Nc1ccccc1)C1CN(Cc2nccs2)CC12CCOCC2 (configuration not stated) | 11.9% |
| COc1cc(C)c(C(C)NC(=O)Nc2nnc(C)s2)cc1OC (configuration not stated) | 39.48% |
| CCOCC(O)CN1CCN(C(=O)c2cc(F)cc(F)c2)CC1 (configuration not stated) | -41.07% |
| CCOc1ncccc1C(=O)N1CCCC(n2nc(C)cc2C)C1 (configuration not stated) | 58.29% |
| CN1CCC(N(Cc2ccncc2)Cc2nc3c(s2)CCCC3)CC1 | -1.15% |
| CCN1CC(C(=O)NCCCc2nc(C)c(C)s2)CC1=O (configuration not stated) | 72.05% |
| CCOc1ccc(S(=O)(=O)NCCCc2ccc(N(C)C)cc2)cc1F | 51.71% |
| Cc1nc(CO[C@H]2CN(Cc3cccs3)[C@@H]3COC[C@H]23)cs1 | 56.76% |
| CCc1ccc(C2CC(=O)Nc3c2c(=O)n(C)c2ncnn32)cc1 (configuration not stated) | 56.21% |
| CN1CCCN(C(=O)NCCNc2cnccn2)CC1 | 12.88% |
| c1csc(CN2Cc3[nH]nc(COCC4CC4)c3C2)c1 | 58.98% |
| CCN(Cc1ccoc1)C(=O)NC1CCN(C(=O)OC(C)(C)C)C1 (configuration not stated) | 7.93% |
| CC(C)c1ncc2c(n1)CN(CC(=O)Nc1ccncc1)CC2 | -36.7% |
| Cc1noc(C)c1C(=O)N1CCCCC1c1cc(C)n2ccnc2n1 (configuration not stated) | 36.98% |
| N#Cc1ccccc1N1CCCN(C(=O)CCc2ccco2)CC1 | 75.56% |
| O=C(c1ccncc1)N1CCc2onc(CN3CCCC3)c2C1 | 37.35% |
